In the supplement of paper PMC12636033:
± gives the standard deviation of the averaged measurements. Over roughly 33,000 sequences, “E-score (rank enrichment, -0.5 to 0.5)” has its median near -0.0075; the highest 2% begin near 0.23. Only a selection was taken, and the highest values are over-represented in it overall.

Test system: WT Max(13-93) synthetic (M65Nle)
Experiment: PBM 8-mer E-score (E-score (rank enrichment, -0.5 to 0.5)); higher = stronger preferential binding
Method: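 Protein binding microarray (universal PBM chip covering all 10-mers in fixed probe flanks) with chemically synthesized human Max(13-93) bHLH-LZ analogs (not full-length Max) bearing noncanonical residues (hArg, Tha, Aib, Nle at 65) and aromatic Cys staples. Read-out per 8-mer (and its reverse complement): E-score (rank-based enrichment, -0.5 to 0.5) and Z-score of median probe intensity.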

Sequence	PBM 8-mer E-score
ATTTGTTA	0.0868 ± 0.01
ACGTGCGA	0.229 ± 0.046
GCGTTTTA	0.0184 ± 0.062
ACATGATA	0.269 ± 0.038
AAGTATAA	0.225 ± 0.069
CGTGTAAC	0.276 ± 0.013
CCCCTATC	-0.00604 ± 0.055
CGTGGCTA	0.193 ± 0.013
AGCATGCT	0.165 ± 0.028
TCATATAA	0.15 ± 0.064
GAACAACA	0.0194 ± 0.12
AGAAACTC	-0.0484 ± 0.078
GAATATAA	0.179 ± 0.022
ATAAAATA	0.244 ± 0.0078
ACGGCCAT	-0.0405 ± 0.11
ACGTTAGG	0.107 ± 0.099
CCTACAGA	-0.0418 ± 0.11
ACGTGCTG	0.212 ± 0.025
ACGTGTCT	0.363 ± 0.00056
CATATTAA	0.306 ± 0.014
GTGAGTCA	-0.117 ± 0.064
ATATAACG	0.299 ± 0.0035
ACGTCGGA	-0.0798 ± 0.0092
CCGTGGAG	-0.163 ± 0.06

Sequence	PBM 8-mer E-score
CTGTTATA	0.055 ± 0.085
CAGGACGG	-0.162 ± 0.092
AATAAACC	0.197 ± 0.028
ATCGACAA	-0.0231 ± 0.046
GTGTCCGA	-0.00187 ± 0.12
CAAGTAGC	-0.0222 ± 0.13
GGCGTTTA	0.0435 ± 0.017
AACGTAGT	-0.0406 ± 0.12
TAGATTAA	0.154 ± 0.027
CATGTATC	0.185 ± 0.028
ATACATGG	0.134 ± 0.045
CCATTAGA	-0.222 ± 0.029
CTTGATTA	0.12 ± 0.025
AGCTCGAT	-0.0955 ± 0.12
CGCTGCAA	-0.0409 ± 0.02
GTTTCCTA	0.257 ± 0.11
CAGCGAGA	-0.174 ± 0.013
AAATCGCT	-0.0979 ± 0.047
AGACAGCG	-0.103 ± 0.063
CAAAATGA	0.287 ± 0.014
TCGGGAGA	-0.0551 ± 0.06
GAACACGC	0.105 ± 0.04
CTCGAAAG	-0.184 ± 0.043
CCCCCATC	0.0485 ± 0.11

Sequence	PBM 8-mer E-score
CTTTCTAC	0.317 ± 0.053
AGACGTCG	-0.117 ± 0.066
ACCCAGCT	-0.00912 ± 0.022
CATCCAAG	-0.0693 ± 0.012
CGTGGGGC	0.119 ± 0.11
TCCATTAA	0.0431 ± 0.0063
CGCGCAAG	-0.09 ± 0.021
ATTTCTAC	0.247 ± 0.043
AATTTATA	0.301 ± 0.057
CCAAAAAA	0.171 ± 0.017
GAAGTAAC	0.0916 ± 0.087
AGGTGGCG	0.13 ± 0.021
CAAAGTAA	0.0802 ± 0.022
AAACTATA	0.144 ± 0.062
GAATAGGC	0.113 ± 0.015
AAGCAGGC	-0.0736 ± 0.011
AATTATAA	0.214 ± 0.072
CAAGGCCA	0.0607 ± 0.0078
CATACACG	0.238 ± 0.086
CTATGGTA	0.0296 ± 0.11
AAAGATAG	0.0319 ± 0.07
AATTAGTA	0.249 ± 0.075
GTACGCAA	-0.00199 ± 0.077
CGTATCCC	-0.27 ± 0.076

Sequence	PBM 8-mer E-score
TCACGTAA	0.129 ± 0.01
CCCACATC	-0.1 ± 0.063
AACTACAC	0.282 ± 0.02
ATTGAAAC	0.117 ± 0.092
CACCTTCA	-0.109 ± 0.0089
TAAGTTGA	0.0328 ± 0.044
AAAACGTC	0.0934 ± 0.022
AATGCATG	0.257 ± 0.054
ATGCATCG	0.0483 ± 0.15
ATTACATG	0.223 ± 0.061
TAGCTGGA	-0.111 ± 0.035
GGATGGAC	0.106 ± 0.062
ACGTGGTG	0.392 ± 0.024
ACAGCGTG	0.235 ± 0.013
ATGATGCC	-0.00394 ± 0.018
AAGTGTCG	0.0847 ± 0.052
ACGAACCG	-0.0438 ± 0.041
GATGTGAA	0.15 ± 0.0086
ACGTGAGG	0.1604 ± 0.0013
CACGCGCG	0.224 ± 0.034
ATCATAAA	0.142 ± 0.15
AAATCCAT	0.2404 ± 0.0018
